# Measured values reported in PubChem BioAssay (EPA / NIEHS).
# Where “and” joins values, the source holds several entries; their conditions need not be identical. Equal values may be shown once. Inconclusive results are not listed. Calls of active or inactive are those of the source. How the source made its calls: active means hit-call score of the fitted dose curve at least 0.9, where 1 is the maximum; inconclusive means response in the unintended direction; inactive means score below 0.9.
# Experiments:
# rat CYP2B1, gene 24300 = assay: NVS_ADME_rCYP2B1: NovaScreen (NVS) CYP450-related Enzyme Activity (ADME) Assay for rat CYP2B1 (AID 2283117)
# Outline: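 Cell-free fluorescence enzyme assay, recombinant rat CYP2B1, 0.75 h after dosing. Single-concentration duplicates at 10 uM preceded concentration series (max 20 uM) for actives; acetonitrile as negative-control baseline.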
# [1] = biological target: human Acetylcholinesterase (AChE), ACHE (gene 43) (UniProt P22303); assay: NVS_ENZ_hAChE: NovaScreen (NVS) Enzymatic Assay for human Acetylcholinesterase (AChE) (AID 2283129)
# Chain of human Acetylcholinesterase (AChE), ACHE (gene 43) (P22303 whole entry, looked up): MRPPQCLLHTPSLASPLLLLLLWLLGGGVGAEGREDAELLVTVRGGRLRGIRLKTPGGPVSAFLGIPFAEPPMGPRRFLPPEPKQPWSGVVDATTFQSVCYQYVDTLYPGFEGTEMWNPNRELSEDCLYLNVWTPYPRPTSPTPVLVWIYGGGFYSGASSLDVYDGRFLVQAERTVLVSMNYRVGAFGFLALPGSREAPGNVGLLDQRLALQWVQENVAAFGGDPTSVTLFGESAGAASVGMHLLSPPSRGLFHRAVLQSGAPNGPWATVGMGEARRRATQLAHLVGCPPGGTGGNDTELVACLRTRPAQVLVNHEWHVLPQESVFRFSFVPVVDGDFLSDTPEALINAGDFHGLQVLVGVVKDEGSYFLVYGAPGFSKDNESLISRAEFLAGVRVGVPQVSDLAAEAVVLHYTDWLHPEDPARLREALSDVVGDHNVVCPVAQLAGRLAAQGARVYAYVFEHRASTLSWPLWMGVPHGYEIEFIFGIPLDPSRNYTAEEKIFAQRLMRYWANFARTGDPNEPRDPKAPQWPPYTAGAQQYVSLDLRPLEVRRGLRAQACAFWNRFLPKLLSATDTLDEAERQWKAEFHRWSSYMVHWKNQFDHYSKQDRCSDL
# Outline: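 Actives from a duplicate single-point screen (25 uM) were followed up in concentration series. Enzyme activity read by absorbance (colorimetric) 0.33 hour after dosing, cell-free, normalized to DMSO, with loss of signal scored.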
# [2] = biological target: human Caspase 2 (CASP2), CASP2 (gene 835) (UniProt P42575); assay: NVS_ENZ_hCASP2: NovaScreen (NVS) Enzymatic Assay for human Caspase 2 (CASP2) (AID 2283135)
# Chain of human Caspase 2 (CASP2), CASP2 (gene 835) (P42575 whole entry, looked up): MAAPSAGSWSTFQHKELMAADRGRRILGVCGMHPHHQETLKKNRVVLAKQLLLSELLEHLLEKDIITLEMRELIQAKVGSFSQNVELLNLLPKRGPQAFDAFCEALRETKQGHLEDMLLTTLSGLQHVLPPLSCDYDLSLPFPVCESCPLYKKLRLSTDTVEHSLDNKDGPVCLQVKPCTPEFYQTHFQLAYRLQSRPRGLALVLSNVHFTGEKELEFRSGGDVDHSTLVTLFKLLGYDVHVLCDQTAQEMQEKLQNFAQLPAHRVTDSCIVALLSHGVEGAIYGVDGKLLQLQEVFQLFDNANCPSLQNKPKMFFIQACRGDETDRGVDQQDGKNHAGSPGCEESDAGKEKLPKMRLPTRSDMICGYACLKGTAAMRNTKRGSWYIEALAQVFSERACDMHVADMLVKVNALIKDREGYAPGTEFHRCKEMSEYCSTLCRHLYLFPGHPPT
# Outline: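 Single-point duplicate testing at 25 uM preceded concentration series topping at 50 uM. Activity of the recombinant E. coli-derived protease was followed by fluorescent substrate cleavage 1 h post-dosing, relative to DMSO.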
# [3] = biological target: rat CYP2C11, Cyp2c11 (gene 29277) (UniProt P08683); assay: NVS_ADME_rCYP2C11: NovaScreen (NVS) CYP450-related Enzyme Activity (ADME) Assay for rat CYP2C11 (AID 2283118)
# Chain of rat CYP2C11, Cyp2c11 (gene 29277) (P08683 whole entry, looked up): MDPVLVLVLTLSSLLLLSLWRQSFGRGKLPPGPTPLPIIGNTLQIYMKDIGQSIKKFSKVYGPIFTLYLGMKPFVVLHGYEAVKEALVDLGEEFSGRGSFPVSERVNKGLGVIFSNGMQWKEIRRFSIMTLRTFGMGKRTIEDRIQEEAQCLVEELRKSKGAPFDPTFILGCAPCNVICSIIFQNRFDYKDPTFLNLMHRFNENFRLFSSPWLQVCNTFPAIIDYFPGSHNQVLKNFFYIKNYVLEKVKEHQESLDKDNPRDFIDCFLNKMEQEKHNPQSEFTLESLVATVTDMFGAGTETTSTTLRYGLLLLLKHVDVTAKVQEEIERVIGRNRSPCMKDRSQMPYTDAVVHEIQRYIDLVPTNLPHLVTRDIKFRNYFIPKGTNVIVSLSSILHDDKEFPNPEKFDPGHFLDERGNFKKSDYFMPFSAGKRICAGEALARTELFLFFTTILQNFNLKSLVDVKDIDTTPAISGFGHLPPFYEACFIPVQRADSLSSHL
# Outline: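 Screened first at 10 uM in duplicate, hits followed by concentration-response. Recombinant rat enzyme activity monitored by fluorescence 0.33 h post-dosing, normalised to acetonitrile negative control.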
# rat CYP3A1, gene 25642 = assay: NVS_ADME_rCYP3A1: NovaScreen (NVS) CYP450-related Enzyme Activity (ADME) Assay for rat CYP3A1 (AID 2283126)
# Outline: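 Compounds went first at 10 uM duplicate, then to series with 20 uM maximum. Fluorescence from substrate turnover by the recombinant enzyme was measured 0.5 h post-dosing, inhibition scored against acetonitrile vehicle.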
# [4] = biological target: rat CYP2C13, Cyp2c13 (gene 171521) (UniProt P20814); assay: NVS_ADME_rCYP2C13: NovaScreen (NVS) CYP450-related Enzyme Activity (ADME) Assay for rat CYP2C13 (AID 2283121)
# Chain of rat CYP2C13, Cyp2c13 (gene 171521) (P20814 whole entry, looked up): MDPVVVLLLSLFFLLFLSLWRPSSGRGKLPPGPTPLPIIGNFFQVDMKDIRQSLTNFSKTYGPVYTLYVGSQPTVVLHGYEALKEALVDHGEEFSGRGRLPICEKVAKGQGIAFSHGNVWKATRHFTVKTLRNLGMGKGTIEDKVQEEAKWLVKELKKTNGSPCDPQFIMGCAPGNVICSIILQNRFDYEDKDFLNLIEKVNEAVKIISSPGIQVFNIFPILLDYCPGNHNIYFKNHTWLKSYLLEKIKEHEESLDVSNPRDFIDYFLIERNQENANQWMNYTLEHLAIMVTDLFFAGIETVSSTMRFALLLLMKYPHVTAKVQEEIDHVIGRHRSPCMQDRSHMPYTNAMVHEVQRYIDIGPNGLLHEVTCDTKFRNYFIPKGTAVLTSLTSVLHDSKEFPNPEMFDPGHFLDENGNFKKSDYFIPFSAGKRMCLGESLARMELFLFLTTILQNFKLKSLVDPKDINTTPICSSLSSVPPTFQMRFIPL
# Outline: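 Inhibition is read as decreased fluorescent product formation, referenced to acetonitrile vehicle. Cell-free recombinant rat Cyp2c13 reaction ran 0.75 hour; compounds first at 10 uM in duplicate, then concentration series for actives.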
# [5] = biological target: rat CYP2D1, Cyp2d1 (gene 266684) (UniProt P10633); assay: NVS_ADME_rCYP2D1: NovaScreen (NVS) CYP450-related Enzyme Activity (ADME) Assay for rat CYP2D1 (AID 2283122)
# Chain of rat CYP2D1, Cyp2d1 (gene 266684) (P10633 whole entry, looked up): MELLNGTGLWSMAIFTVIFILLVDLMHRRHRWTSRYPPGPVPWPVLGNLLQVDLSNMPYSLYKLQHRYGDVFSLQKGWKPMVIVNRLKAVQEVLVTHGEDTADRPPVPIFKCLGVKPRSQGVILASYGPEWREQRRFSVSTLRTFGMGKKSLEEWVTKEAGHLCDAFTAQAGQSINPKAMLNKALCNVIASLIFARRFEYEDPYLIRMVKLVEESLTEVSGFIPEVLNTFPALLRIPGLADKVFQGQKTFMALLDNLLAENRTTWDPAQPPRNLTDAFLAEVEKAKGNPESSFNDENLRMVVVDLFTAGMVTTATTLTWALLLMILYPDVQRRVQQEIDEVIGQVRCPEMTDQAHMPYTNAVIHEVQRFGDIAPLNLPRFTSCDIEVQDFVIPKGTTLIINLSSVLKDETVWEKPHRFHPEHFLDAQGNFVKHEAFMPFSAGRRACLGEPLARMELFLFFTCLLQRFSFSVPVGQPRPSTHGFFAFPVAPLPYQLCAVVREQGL
# Outline: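 Rat CYP2D1 enzyme activity measured by fluorescence intensity in a cell-free format, 0.75 h post-dosing, acetonitrile as negative control. Screening at 10 uM in duplicate, with actives followed in concentration series up to 20 uM.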
# Caspase-1 (Homo sapiens) = Caspase-1 (Homo sapiens) (UniProt P29466); assay: NVS_ENZ_hCASP1: NovaScreen (NVS) Enzymatic Assay for human Caspase 1 (CASP1) (AID 2283132)
# Chain of Caspase-1 (Homo sapiens) (P29466 whole entry, looked up): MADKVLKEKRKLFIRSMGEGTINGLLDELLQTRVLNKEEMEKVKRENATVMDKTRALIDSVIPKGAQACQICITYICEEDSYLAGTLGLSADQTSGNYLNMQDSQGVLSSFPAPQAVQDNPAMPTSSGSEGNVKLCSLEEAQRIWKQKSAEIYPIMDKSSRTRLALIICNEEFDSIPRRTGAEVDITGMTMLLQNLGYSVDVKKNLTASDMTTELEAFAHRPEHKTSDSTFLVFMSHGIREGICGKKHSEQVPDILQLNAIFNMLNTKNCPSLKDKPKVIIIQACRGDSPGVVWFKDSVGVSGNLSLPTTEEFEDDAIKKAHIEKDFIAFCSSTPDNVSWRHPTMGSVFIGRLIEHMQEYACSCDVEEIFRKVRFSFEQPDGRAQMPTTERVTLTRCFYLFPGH
# Outline: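 Compounds were first tested in duplicate at 25 uM, with follow-up concentration series up to 50 uM. The bacterially expressed enzyme was read by fluorescence at 1 h post-dosing. Signal loss versus DMSO baseline indicates reduced enzyme activity.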
# [6] = biological target: human Beta-secretase (BACE), BACE1 (gene 23621) (UniProt P56817); assay: NVS_ENZ_hBACE: NovaScreen (NVS) Enzymatic Assay for human Beta-secretase (BACE) (AID 2283140);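 further: hits are inhibitors that reduce fluorescent substrate signal versus DMSO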
# Chain of human Beta-secretase (BACE), BACE1 (gene 23621) (P56817 whole entry, looked up): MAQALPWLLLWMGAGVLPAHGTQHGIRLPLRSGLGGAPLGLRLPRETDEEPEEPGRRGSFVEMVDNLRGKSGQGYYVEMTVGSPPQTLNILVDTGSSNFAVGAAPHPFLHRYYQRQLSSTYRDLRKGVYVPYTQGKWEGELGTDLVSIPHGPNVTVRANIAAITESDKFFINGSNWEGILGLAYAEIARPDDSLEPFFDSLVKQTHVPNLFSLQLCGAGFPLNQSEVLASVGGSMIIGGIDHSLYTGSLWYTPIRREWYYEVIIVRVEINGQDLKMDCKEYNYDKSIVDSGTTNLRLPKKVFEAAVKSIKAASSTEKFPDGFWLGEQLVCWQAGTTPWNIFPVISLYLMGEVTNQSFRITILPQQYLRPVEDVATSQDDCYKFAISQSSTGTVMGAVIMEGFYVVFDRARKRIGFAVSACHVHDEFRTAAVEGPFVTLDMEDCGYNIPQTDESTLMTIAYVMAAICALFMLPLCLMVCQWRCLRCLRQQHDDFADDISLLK
# Outline: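 Enzyme from SF9 cells was incubated 1 hour with compound and fluorogenic substrate, activity read by fluorescence. Single-concentration duplicates at 25 uM preceded concentration-response follow-up; fitting relative to DMSO baseline.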
# [7] = biological target: rat CYP2A2, Cyp2a2 (gene 24895) (UniProt P15149); assay: NVS_ADME_rCYP2A2: NovaScreen (NVS) CYP450-related Enzyme Activity (ADME) Assay for rat CYP2A2 (AID 2283116)
# Chain of rat CYP2A2, Cyp2a2 (gene 24895) (P15149 whole entry, looked up): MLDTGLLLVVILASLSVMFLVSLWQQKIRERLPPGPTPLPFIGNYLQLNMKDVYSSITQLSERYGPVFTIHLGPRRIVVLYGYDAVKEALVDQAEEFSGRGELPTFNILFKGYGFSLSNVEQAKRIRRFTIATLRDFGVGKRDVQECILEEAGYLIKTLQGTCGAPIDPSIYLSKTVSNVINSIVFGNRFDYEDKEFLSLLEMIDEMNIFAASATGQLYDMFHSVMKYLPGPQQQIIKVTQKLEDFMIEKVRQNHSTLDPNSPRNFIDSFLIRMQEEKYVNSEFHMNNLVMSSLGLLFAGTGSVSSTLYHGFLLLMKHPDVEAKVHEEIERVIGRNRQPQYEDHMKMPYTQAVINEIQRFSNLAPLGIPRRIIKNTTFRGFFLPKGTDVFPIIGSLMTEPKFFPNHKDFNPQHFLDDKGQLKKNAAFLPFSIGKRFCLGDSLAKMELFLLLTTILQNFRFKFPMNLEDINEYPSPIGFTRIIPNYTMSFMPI
# Outline: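 Compounds first tested in duplicate at 10 uM, then in singleton concentration series up to 20 uM when over threshold. Activity of the recombinant enzyme read by fluorescence at 0.2 h, normalised to acetonitrile vehicle.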
# [8] = biological target: rat CYP2C12, Cyp2c12 (gene 25011) (UniProt P11510); assay: NVS_ADME_rCYP2C12: NovaScreen (NVS) CYP450-related Enzyme Activity (ADME) Assay for rat CYP2C12 (AID 2283119)
# Chain of rat CYP2C12, Cyp2c12 (gene 25011) (P11510 whole entry, looked up): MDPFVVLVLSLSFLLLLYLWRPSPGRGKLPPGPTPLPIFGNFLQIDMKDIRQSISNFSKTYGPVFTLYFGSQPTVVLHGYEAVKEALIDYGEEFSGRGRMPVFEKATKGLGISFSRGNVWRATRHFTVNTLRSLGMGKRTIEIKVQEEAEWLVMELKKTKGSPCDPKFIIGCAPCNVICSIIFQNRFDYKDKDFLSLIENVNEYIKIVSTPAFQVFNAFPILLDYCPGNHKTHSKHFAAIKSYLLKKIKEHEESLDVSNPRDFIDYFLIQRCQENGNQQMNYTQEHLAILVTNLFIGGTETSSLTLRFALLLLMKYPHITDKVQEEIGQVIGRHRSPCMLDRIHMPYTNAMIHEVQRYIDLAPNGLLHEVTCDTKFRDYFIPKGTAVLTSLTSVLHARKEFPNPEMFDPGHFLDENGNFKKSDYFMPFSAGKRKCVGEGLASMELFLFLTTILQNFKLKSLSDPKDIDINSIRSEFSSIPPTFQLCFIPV
# Outline: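 Fluorescent-substrate turnover by recombinant rat CYP2C12, measured at 0.5 h, normalized to acetonitrile vehicle. Chemicals screened first at a single 10 uM concentration in duplicate, with concentration series for actives.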
# [9] = biological target: human Caspase 10 (CASP10), CASP10 (gene 843) (UniProt Q92851); assay: NVS_ENZ_hCASP10: NovaScreen (NVS) Enzymatic Assay for human Caspase 10 (CASP10) (AID 2283133)
# Chain of human Caspase 10 (CASP10), CASP10 (gene 843) (Q92851 whole entry, looked up): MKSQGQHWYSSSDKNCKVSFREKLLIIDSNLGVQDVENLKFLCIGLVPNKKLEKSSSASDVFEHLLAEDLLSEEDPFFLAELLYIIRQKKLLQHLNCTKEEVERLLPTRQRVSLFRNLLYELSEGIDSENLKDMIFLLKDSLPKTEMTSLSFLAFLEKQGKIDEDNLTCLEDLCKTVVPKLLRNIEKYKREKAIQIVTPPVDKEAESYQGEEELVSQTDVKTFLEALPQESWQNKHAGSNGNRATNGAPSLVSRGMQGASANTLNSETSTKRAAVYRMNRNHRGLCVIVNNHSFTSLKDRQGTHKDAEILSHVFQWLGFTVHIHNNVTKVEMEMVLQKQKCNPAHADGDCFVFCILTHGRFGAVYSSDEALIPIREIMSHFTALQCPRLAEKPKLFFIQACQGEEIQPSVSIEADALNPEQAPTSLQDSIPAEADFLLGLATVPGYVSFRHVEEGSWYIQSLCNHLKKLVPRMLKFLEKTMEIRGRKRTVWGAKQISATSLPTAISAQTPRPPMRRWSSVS
# Outline: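 Fluorescence-intensity enzyme read-out of E. coli-expressed CASP10 activity, 1 h after compound. Single-point duplicates at 25 uM preceded concentration-response testing (top 50 uM) of hits; inhibition expressed as signal loss versus DMSO.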
structure (smiles),measurement,setting,value
CCNC(=O)NC(=O)C(C#N)=NOC,outcome,"rat CYP2B1, gene 24300",inactive
same,outcome,[1],inactive
same,outcome,[2],inactive
CC(C)N1C(=O)N(c2ccccc2)CSC1=NC(C)(C)C,AC50,[3],3.97 µM (active)
same,AC50,"rat CYP3A1, gene 25642",5.84 µM (active)
same,outcome,[2],inactive
COc1ccc(-c2ccccc2)cc1NNC(=O)OC(C)C,outcome,[3],inactive
same,AC50,[4],1.17 µM (active)
same,AC50,"rat CYP3A1, gene 25642",2.96 µM (active)
COC(=O)c1c(C(F)F)nc(C(F)(F)F)c(C2=NCCS2)c1CC(C)C,AC50,[5],5.48 µM (active)
same,AC50,"rat CYP3A1, gene 25642",2.32 µM (active)
same,outcome,Caspase-1 (Homo sapiens),inactive
same,AC50,[6],8.78 µM (active)
CC1(C)CCC(=Cc2ccc(Cl)cc2)C1(O)Cn1cncn1 (centres undefined),AC50,[7],0.299 µM (active)
same,AC50,"rat CYP2B1, gene 24300",1.84 µM (active)
same,AC50,[3],0.384 µM (active)
same,AC50,"rat CYP3A1, gene 25642",0.0126 µM (active)
CC(C)(C)C(=O)C(Oc1ccc(Cl)cc1)n1cncn1 (centres undefined),AC50,[7],32 nM (active) and 40.6 nM (active)
same,AC50,"rat CYP2B1, gene 24300",549 nM (active) and 1.69 µM (active)
same,AC50,[3],4.29 µM (active)
same,AC50,[4],0.246 µM (active)
same,AC50,[5],6.43 µM (active)
same,AC50,"rat CYP3A1, gene 25642",8.49 µM (active)
CCCCOCN(C(=O)CCl)c1c(CC)cccc1CC,AC50,[4],10 µM (active)
same,AC50,"rat CYP3A1, gene 25642",10 µM (active)
same,AC50,[6],9.39 µM (active)
CCC(C)n1c(=O)[nH]c(C)c(Br)c1=O (centres undefined),AC50,[5],3.93 µM (active)
same,outcome,[1],inactive
CCN(CC)C(=O)C(C)Oc1cccc2ccccc12 (centres undefined),AC50,[7],5.89 µM (active)
same,AC50,[3],0.951 µM (active)
same,AC50,"rat CYP3A1, gene 25642",4.43 µM (active)
same,outcome,Caspase-1 (Homo sapiens),inactive
COC(=O)N(C(=O)N1CO[C@@]2(C(=O)OC)Cc3cc(Cl)ccc3C2=N1)c1ccc(OC(F)(F)F)cc1,AC50,[8],0.332 µM (active)
same,outcome,[9],inactive
same,outcome,[6],inactive
CCNP(=S)(OC)O/C(C)=C/C(=O)OC(C)C (centres undefined),AC50,[7],6.86 µM (active)
same,AC50,"rat CYP2B1, gene 24300",1.45 µM (active)
same,AC50,[3],1.24 µM (active)
same,AC50,[8],10 µM (active)
same,AC50,[4],7.31 µM (active)
same,AC50,"rat CYP3A1, gene 25642",1.93 µM (active)
same,outcome,Caspase-1 (Homo sapiens),inactive
COP(=S)(OC)Oc1ccc([N+](=O)[O-])c(C)c1,AC50,"rat CYP2B1, gene 24300",1.17 µM (active)
same,AC50,[3],0.392 µM (active)
same,AC50,[8],8.05 µM (active)
same,AC50,[4],10 µM (active)
same,AC50,"rat CYP3A1, gene 25642",8.22 µM (active)
C=CCOC(=O)C(C)(C)OC(=O)c1cc(-n2c(=O)cc(C(F)(F)F)n(C)c2=O)ccc1Cl,outcome,[8],inactive
same,AC50,"rat CYP3A1, gene 25642",0.595 µM (active)
